According to PubChem BioAssay AID1508600 (Functional Genomics Laboratory (NCATS/FGL), 2020):
The campaign covered roughly 53,000 sequences. About 3,700 (7%) were called active. This is one part of a sample in which actives are shown more often than they occur. Unmarked numbers belong to inactive results.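 How the source made its calls: active means gene knockdowns whose robust z-score for IL-1 alpha signal is at least 2 or at most -2, so actives lie on both sides; inactive means the rest.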

Assay: Components of the Cytosolic LPS Sensing Pathway: Gene Identification via Genome-wide siRNA Screen;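 further: robust z of the log signal after scaling to non-targeting control siRNA wells of the plate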
Settings: RAW264.7 macrophages, IL-1a HTRF, actives lie on both sides, screened at 100 nM (by protocol), cells primed 5 h with Pam3CSK4 first
Outline: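 Using IL-1a HTRF as read-out, the screen measured release from RAW264.7 cells after 48h siRNA knockdown (100 nM), 5 h Pam3CSK4 priming and 24 h cytosolic LipidA. Values were expressed relative to negative-control wells as robust z-scores.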

Sequence	z-score
GGUCCUACCUUGAAGCUCCTT against Ado	0.816
GGUAAAAUACUACCUGAGATT against Abca15	-0.0103
GGUGCUGCUUUAUUCCUGGTT against Dhcr7	-0.632
GGACGUGGAAAACCACAGUTT against Nphp4	0.0474
CGGAACACCAAUAAGAGAATT against Hgd	-0.667
GGCAGUAAUAGGAGACCAUTT against Ces1d	2.76 (active)
CCCAAUCCUGUCAAUAGUCTT against Gfpt1	-0.911
GGAACUAGUCUGGUGAACUTT against Apoa2	-1.35
GCCGAUAGCAUAGACAGUGTT against Kansl2	0.6
GGUGAUGAUGAUGUCUUUGTT against B3gnt7	1.93
GGACACCAUAUGGUUAGCUTT against Tedc1	-2.25 (active)
GUACACUCAGGCUGAGGGUTT against Acyp1	0.0397
GGAUCUGCAUUUCACUAUUTT against Pi4ka	0.818
CCUCAUCGAAUUCGAUACCTT against Arrb2	-0.181
GGUUACUCCUUUUUCAAUGTT against Elf5	-0.636
GGACUGAAUCUUUAAAGGUTT against Nkx1-2	0.199
GCCAUGCUAAUCAAGACGGTT against Gtf2ird2	-0.99
GCAGAUAGCCCACGUCAUUTT against Nfkb2	0.881
GCCCAAUAGAAGCUGGAUGTT against Tex29	-1.99
GGAAGGUGGAGAAAAUCCGTT against Hhipl2	0.585
GCAUAAGGACCCUUUGUCATT against Rasl10b	-1.27
GGCACAUUAGUAGAACACATT against Sorcs2	-0.243

Sequence	z-score
GCCGUUCCCAUUAUCGUUUTT against Tmem87a	-0.693
GCUUUCUGGGUAACAUAGGTT against Ubqln3	-1.46
GCAUCAGAGGGAUUUCACUTT against Slc35d3	-2.68 (active)
GGCCUUUAUUCAGAUGUCATT against Zscan12	-2.79 (active)
GGUCAAUGGAGUAGAUUUATT against Pard3	2.24 (active)
GGACAGCGACAAGAUUCCGTT against Sox4	-0.714
GAGCUGGGAGGUUUCACAGTT against Tspo	-1.42
GGGACUGGAUCCUUGAUAUTT against Ebi3	0.677
GGACAAAGUCUAGAAACUATT against Lrrc2	0.26
GGAGAUCCCGUCACUAUCUTT against Lrrc61	-0.439
GACAAGAACCCGGAUAAUATT against Dnajb2	-0.229
GGCCAGACAAAUGAUGCCATT against Slc25a30	-3.04 (active)
GCUAAUAUGCCACUGCCCGTT against Pls3	1.55
GGAUGUCUAGUUAUACAUUTT against Mbd3l1	1.21
CCAAGGUGCUGUUGGUAUATT against Ssr2	0.248
GGGUCUACAAUCACCAGACTT against Wnt10a	1.15
GGAAACGAAGAGGAAGAAUTT against Ddit3	-0.571
CCUCUCAUGUAUCCUGUGATT against Olfr292	-0.205
GGAAGACAUCAAGAUGUAATT against Rp1l1	-1.28
GGAAAUCAGAGCUGAGUUATT against Ankrd6	0.0763
GAGACAUCCUCUUCACCAUTT against Olfr495	-1.25
GGUGGAGACACUGAAGGUUTT against Akap1	0.314

Sequence	z-score
CCUUCUUUAUAGGUAUGACTT against Klhl36	0.91
GGAGAGACUUGAGAUUGUCTT against Ptx3	0.245
CCUGCCAAUCUGUCUAAGUTT against Haus1	-0.121
CCAAUUUUGUCAUAGGACATT against Plbd1	-0.107
GUGGACAUCCUCUCUGUCATT against Tmem54	-2.23 (active)
CGCGUACGACUUCUACAAATT against Hmgcs2	0.775
CCCUAAAAGACAAAGUGCUTT against Cmtm3	0.877
GGAGCUAGCUAGAACAAGUTT against Slmap	1.58
GGCCUUUGCAUGCAAUAGUTT against Zfp119b	0.0596
GCUGGAGGACUCAUGUUCATT against Dimt1	-0.0153
GGGACUCUAAAAACAAUGATT against Zkscan14	2.67 (active)
GGAAUGAGCUGAAUGCAAATT against Psmc5	-2.08 (active)
GGUUCUCAUACAUAAACAATT against Mri1	-2.87 (active)
CGGAGCAUGAGCCAGAUAUTT against Eipr1	-0.266
GCUGUAUCAGUCUUUCUAUTT against Cyp27b1	0.442
GGUAGAAGAAUUGUUUGUGTT against Tcp11l1	0.967
GGAGAUCACUAUGUUCUGATT against Ivd	1.46
GGCUAACCAGAGGAAAAACTT against Rph3a	-2.19 (active)
CCAGCAAAUAUCCUAGUAATT against Cdk19	0.111
GGAAGUUUAAAGUCUAGAATT against Adcy7	0.477
GCAAAUAUUGGCCACUCUCTT against Prpf19	-0.523
GCUACUCCUUAGAACACGGTT against Spry1	0.839

Sequence	z-score
CCCUUUAUUAUUCCACUGUTT against Olfr530	-1.12
GGCUGCUUAUAAAAUUUUCTT against Mipep	0.398
GGCUAAAGUGAGCUCUUCATT against Nob1	-0.947
GGAAAAUGCCUCAAGACUUTT against Wdr5b	-0.0565
GGAUGCUAGACUAAUACUATT against Slc25a32	1.3
GGCUCUGCCAUUUUCCCUUTT against F12	-1.24
CCAUUUUUCCUACGUGGGUTT against Zfand2a	0.449
GGGCCAUACCAUUUGGGUGTT against Wdr38	0.142
CGAGAAAAUGGAUUCUACCTT against Atp10d	0.314
CGACAACAAUCUGGCCUAUTT against Ap2s1	2.09 (active)
GGAUCUGAAGGAAUACUUUTT against Lmf1	1.69
GCUAAUGAAGCAGAGCUGUTT against Olfr1359	0.388
GGUGAAUACUUCAGAUACATT against Sult2b1	-0.362
GCUAUGUGUUGAUUUAAAGTT against Pdk1	0.422
GGUGGAUUUUGAAACUAUUTT against Pcdhb17	1.11
GGGCCUCCAUCCUACUAUGTT against Grina	1.65
GUAAGCAGCAACAGAGGCUTT against Cd70	-0.558
GCUACUGGUUGGGUUGAAGTT against Tbcd	1.47
GGUUUGAAGAUGAUGCCUCTT against Nfkbil1	-0.848
GGUCCUGGACAAAGUGUUUTT against Tubgcp5	2.48 (active)
GCCCUACACCUGUAUUACATT against Tas1r3	-0.964
GAACAGUCCUUUUAUGGAUTT against Vmn1r33	0.38

Sequence	z-score
GGAACUAUACCAAAGGCAATT against Cfap65	-0.198
GCUAUCCAGAUUGGUGUUATT against Tatdn1	1.7
GGGAAGAAAAUGAAAGGUUTT against Cdk5rap2	-1.14
GGGUGUUCCAGAAGUAUCUTT against Lars2	-1.76
GGGUACGUGAAGAAACUUCTT against Meig1	-2.23 (active)
GGACAAGCAAGGUCAAUCATT against Taar1	-1.11
GGACAAAGUCACAGAGUCCTT against Slc26a5	-2.08 (active)
GGAUGAGGAGAUAAAGUCUTT against Misp	-0.981
GGUCAUGAAAAAUGACAGCTT against Klra2	0.126
GCGGAAGUCGGAUUUUAUCTT against Kif1c	3.01 (active)
GGCAAUAACUGCUUUAUCUTT against Olfr509	-0.68
GGUAUUAGUAUGUAUCUUCTT against Olfr135	0.305
GCACAAGAGGUAUCCUUGCTT against Gm5111	0.000682
GGAAAAUGUGAAACAGCUATT against Dhx40	-0.873
CCCUAUUUGACAAAUUCCUTT against Cdo1	0.245
GGUGUCACCAUUUCAGUGGTT against Lbp	0.703
CCUAGAGAUUGGUAUGUACTT against Tmem132e	-2.1 (active)
GCGAAAGAUAUUGUGGAAGTT against Dixdc1	-0.511
GGCUGGGAAUUUUACAGUATT against Gpr3	3.98 (active)
GGGCAAAAGUACUUUGACUTT against Ensa	2.2 (active)
